Source: PubChem BioAssay (NCI)
Several values for one entry are separate records, joined by “and”; a condition that tells them apart may be missing. Identical values can stand only once. About 83,000 compounds went through this panel and 20% of them were active in at least one assay; those are over-represented in the sample as a whole.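 Plates (96-well) were seeded with cells, treated with compound at one concentration, and incubated for 48 hours before percent growth was determined.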 Activity calls are given as the source filed them. Rule for the calls: active = growth percent below 10; inactive = the rest.

These molecules were tested on MDA-MB-468 breast (assay: NCI-60 one-dose screen, 48 h (100 = growth as untreated, 0 = no growth, -100 = all killed)). Conditions: 10 µM unless noted.

SMILES	growth
N#CSc1cc(S(N)(=O)=O)ccc1N	105% (inactive)
CC(C)C(C(=O)NCCN1CCOCC1)N1C(=O)/C(=C/c2ccc(Br)cc2)SC1=S (stereo not given)	99.2% (inactive)
CCCOc1ccc(/C=N/Nc2cc(C)nc3ccc(Br)cc23)cc1	96.1% (inactive)
Cc1oc2nc[nH]c(=O)c2c1C(=O)/C=C/c1ccc(Br)cc1	-55.4% (active)
CCCCCCCC/C=C/CCCCCCCC1=NC(C)(C)CN1C(C)C	-70.1% (active)
COc1ccc(-n2nc(C)c3c(Oc4ccc(NC(=O)Nc5c(Cl)cccc5Cl)cc4)ncnc32)cc1	107% (inactive)
COC(=O)/C(CCC=C(C)C)=C1\[C@@H](OC(C)=O)C[C@@]2(C)[C@H]1C[C@@H](O)[C@H]1[C@@]3(C)CC[C@H](NC(=O)c4cnccn4)[C@@H](C)[C@@H]3CC[C@@]12C	106% (inactive)
C=CCn1c(SCC(=O)Nc2ccc(C(=O)/C=C/c3cc(OC)c(OC)c(OC)c3)cc2)nnc1-c1cc(-c2ccc(Cl)cc2)nc2ccccc12	108% (inactive)
O=C1/C(=C/c2ccccc2Br)COc2ccc(O)cc21	69.1% (inactive)
C=C(CNCCc1ccc(O)cc1)[C@@H]1CC[C@]2(CO)CC[C@]3(C)[C@H](CC[C@@H]4[C@@]5(C)CCC(NCCc6ccc(O)cc6)C(C)(C)[C@@H]5CC[C@]43C)[C@@H]12 (stereo not given in full)	-74.6% (active)
O=C(c1ccccc1)C(CN1CCOCC1)c1ccccc1 (stereo not given)	-68.7% (active)
CN(C)c1ccc2nc3ccc(=O)cc-3sc2c1	15% (inactive) and 29.5% (inactive)
Cc1[nH]c2ncnc(Oc3ccc(NC(=O)Nc4ccc(Cl)c(C(F)(F)F)c4)cc3)c2c1C	69.5% (inactive)
CN1CCN(CCCOc2ccc3ncnc(Nc4ccc(OCc5cccc(F)c5)c(Cl)c4)c3c2)CC1	-63.1% (active)
COc1cc(NCCCN(CC(C)C)CC(C)C)c2ncccc2c1	-27.1% (active)
OC(c1cc2cc(Br)ccc2c2cc(Br)ccc12)C1CCCCN1 (stereo not given)	-83.1% (active)
CC(=O)N1N=C(C2C(=O)N(C)C(=O)N(C)C2=O)CC1c1ccccc1C(=O)O (stereo not given)	114% (inactive)
C#Cc1ccc(-n2c(/C=C/c3ccc(Cl)c(F)c3)nc3ncccc3c2=O)cc1	-74.5% (active)
N#Cc1c(NC(=O)c2ccccc2I)sc2c1CCCC2	50% (inactive)
C[C@H]1[C@H](C)CC[C@]2(C(=O)NCCNCCN)CC[C@]3(C)C(=CC[C@@H]4[C@@]5(C)CCC(=O)C(C)(C)[C@@H]5CC[C@]43C)[C@H]12	34% (inactive)

SMILES	growth
COc1cc(/C=C/C(=O)Nc2cccnc2Nc2ccc(F)cc2)cc(OC)c1OC	97.4% (inactive)
Cc1ccc(C(=O)Nc2ccc(CN3CCN(C)CC3)c(C(F)(F)F)c2)cc1C#Cc1cnc(N)c2ccc(F)cc12	-79.2% (active)
COc1cc2nc3c(=O)n(-c4ccc(C#N)cc4)cnn3c(=O)c2cc1OC	97.4% (inactive)
Cn1cc(-c2csc(-c3cn(C)c4ncccc34)n2)c2ccccc21	18% (inactive)
CC(=O)N[C@@H](CCC(N)=O)C(=O)O	108% (inactive)
CCN(CC)c1cc2oc3cc(N)cc(=N)c-3nc2cc1C	38.3% (inactive)
Cc1ccncc1NC=O	107% (inactive)
COc1cccc(-c2nc(-c3ccc(NC(=O)C(C)C)cc3)[nH]c2-c2ccnc(Br)c2)c1	26.4% (inactive)
CC(C)(C)c1ccc(O)c(-c2ccccc2)c1	140% (inactive)
O=C1CCc2c(sc3[nH]c(=S)n(Cc4ccccc4)c(=O)c23)C1	-3.67% (active)
COC(=O)c1sc(-c2ccc(C)cc2)cc1O	99.5% (inactive)
CC1CCCN(CCCCOc2ccc(-c3ccc(C#N)cc3)cc2)C1 (stereo not given)	87.6% (inactive)
O=C(NCCNc1nccc(-c2c(-c3cccc(O)c3)nc3sccn23)n1)c1ccccc1	54.7% (inactive)
CCCCCCCCCCCCCCCCCCSC(=N)N	67.8% (inactive)
NCCNc1nc2ccccc2c2c(=O)c3cccc(F)c3sc12	70.6% (inactive)
COc1ccc2nc(NC(=O)c3cccnc3Nc3cc(OC)c(OC)c(OC)c3)sc2c1	60.3% (inactive)
O=C(Nc1ccccc1)Nc1ccc(C(=O)/C=C/c2ccc(N3CCCC3)cc2)cc1	17.3% (inactive)
NS(=O)(=O)N(c1cc(C(F)(F)F)cc(C(F)(F)F)c1)C1CCN(Cc2ccc(F)cc2)CC1	52.9% (inactive)
CC[C@H]1[C@@H]2C=C[C@@H]3[C@H]4C/C=C\C(=O)NCCC[C@@H]5NC(=O)/C(=C(O)/C=C/[C@@H]4C[C@@H]3[C@H]2C[C@H]1C)C5=O	76.8% (inactive)
C/C(=N\O)C1(O)CCCCC1	-9.98% (active)
